# According to PubChem BioAssay:
# Experiment: COS7 lysate on small-molecule microarray, probe aHis, 635 nm (AID 1123);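 note: z-score combines 667nm fluorescence intensity with signal-to-noise per printed compound spot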
# Conditions: COS7 cell lysate, fluorescence, higher = more signal
row,Structure (SMILES),composite z-score
1,COC(=O)C[C@H]1O[C@@H](CCc2ccccc2)[C@@H](C)[C@@H]1[Si](C)(C)c1ccc(OC)cc1,-0.308
2,CC(=CC1CCCCC1)[C@@H](NC(=O)c1cccnc1)c1ccc(-c2ccccc2)cc1,1.24
3,[N-]=[N+]=Nc1ccccc1C[C@]1(C(=O)NCC(O)CO)N=C(c2ccc(OCCCO)cc2)O[C@H]1c1ccccc1 (stereo not given in full),2.83
4,COCC(=C=CC[C@H](O)c1cccc(OCCO)c1)CCO,1.44
5,COC(=O)[C@H](Cc1ccccc1)N[C@H](/C=C/C1CC1)[C@@H](O)Cc1ccccc1,0.369
6,C=CCOC(=O)[C@H]1[C@@H]2C(=O)O[C@@H](c3ccccc3)[C@@H](c3ccccc3)N2[C@@H](c2ccc(OCCOC(=O)[C@@H]3C[C@@H]4C(=O)N5CCC[C@H]5C(=O)N4[C@@H]3c3cccc(OCCO)c3)cc2)[C@]12C(=O)Nc1ccc(I)cc12,1.15
7,COCC(=C=CC[C@@H](O)c1ccc(OCCO)cc1)C[C@@H](O)c1ccccn1,0.528
8,COc1ccc([Si](C)(C)[C@@H]2[C@@H](CCO)O[C@]3(C(=O)N(Cc4cccc(N5CCOC5=O)c4)c4ccccc43)[C@H]2C)cc1,0.531
9,[N-]=[N+]=Nc1ccccc1[C@H]1OC(c2ccc(OCCCO)cc2)=N[C@@]1(Cc1ccccc1)C(=O)N1CCOCC1,2.89
10,CN1C(=O)C2C=CC(C(O)C=Cc3ccc([N+](=O)[O-])cc3)N(Nc3ccccc3)C2C1=O (stereo not given),1.21
11,C#CCOc1ccc(C[C@@H](C(=O)OC)N(CC#C)[C@@H](/C=C/C2CC2)[C@H](O)Cc2ccccc2)cc1,-0.148
12,O=C(NCc1ccccc1)[C@@H]1c2ccccc2C(=O)N(C2Cc3ccccc3C2)[C@H]1c1ccc(CO)cc1,1.35
13,COC(=O)c1c2oc(c1C(=O)OC)C(=O)NC1(CCCCC1)c1cn(nn1)C[C@H](Cc1ccccc1)NC(=O)N[C@H](CO)CC2,1.75
14,CCCCCCc1nc(-c2ccc(-c3ccc(Cl)c(Cl)c3)o2)cc2c1[Si](C(C)C)(C(C)C)O[C@H]2c1ccccc1,0.458
15,COCCOC(=O)N1C(=O)[C@@]2(c3cc(C#CC4(O)CCCCCC4)ccc31)[C@H](C(=O)Nc1nc3ccccc3s1)[C@H]1C(=O)O[C@H](c3ccccc3)[C@H](c3ccccc3)N1[C@@H]2c1ccc(OCCO)cc1,0.541
16,COC(=O)[C@@]1(Cc2ccc(OC)cc2)[C@H]2c3cc(C(=O)N4CCCC4)n(CCCNc4ncc(C(F)(F)F)cc4Cl)c3C[C@H]2CN1C(=O)c1ccccc1,0.97
17,COC(=O)[C@@]1(Cc2ccc(OC)cc2)[C@H]2c3cc(C(=O)N4CCCC4)n(CCc4ccc(O)c(O)c4)c3C[C@H]2CN1C(=O)c1ccccc1,3.42
18,Cc1c(NC(=O)/C(C#N)=C/c2cccc([N+](=O)[O-])c2)c(=O)n(-c2ccccc2)n1C,0.719

row,Structure (SMILES),composite z-score
1,C[N+](C)(C)CCCC[C@@H]1NC(=O)[C@@H]2C[C@H](C(=O)NCCCCCCNC(=O)CS)[C@H](c3ccc(O)cc3)N2C1=O,0.443
2,COC(=O)[C@@]1(Cc2ccccc2)[C@H]2c3cc(C(=O)N4CCCC4)n(Cc4ccc(O)c(OC)c4)c3C[C@H]2CN1C(=O)c1ccccc1,2.37
3,O=C1O[C@@H](c2ccccc2)[C@@H](c2ccccc2)N2[C@@H](c3ccccc3OCCO)[C@]3(C(=O)Nc4ccccc43)[C@@H](C(=O)O)[C@H]12,1.78
4,CCCNC(=O)[C@@H]1c2ccccc2C(=O)N(Cc2ccccc2OC)[C@H]1c1ccc(CO)cc1,1.83
5,CC[C@@H]1C=C(C(=O)O)[C@H](c2ccc(C)cc2)N1S(=O)(=O)c1ccc(C)cc1,0.969
6,O=C1O[C@H](c2ccccc2)[C@H](c2ccccc2)N2[C@H]1[C@@H](C(=O)NC[C@H](O)c1ccccc1)[C@]1(C(=O)Nc3ccccc31)[C@H]2c1ccc(O)cc1,1.19
7,Cc1ccc(S[C@]2(C(=O)NCC(C)C)CC(=O)N(Cc3cc(C(F)(F)F)cc(C(F)(F)F)c3)[C@@H]2c2ccc(CO)cc2)cc1,0.586
8,COCCOC(=O)N1C(=O)[C@@]2(c3cc(C#CC4=CCCCC4)ccc31)[C@H](c1ccc(OCCO)cc1)N1[C@H](c3ccccc3)[C@H](c3ccccc3)OC(=O)[C@H]1[C@@H]2C(=O)N1CCc2cc(OC)c(OC)cc2C1,1.01
9,COc1ccccc1CN1C(=O)c2ccccc2[C@@H](C(=O)NCc2ccccc2)[C@@H]1c1ccc(CO)cc1,1.15
10,COCCOC(=O)N1C(=O)[C@@]2(c3ccccc31)[C@H](C(N)=O)[C@H]1C(=O)O[C@H](c3ccccc3)[C@H](c3ccccc3)N1[C@@H]2c1ccc(O)cc1,2.37
11,C=C(/C(=C/C[C@H](OC(C)=O)c1ccc(OCCO)cc1)c1cc(C(=O)OC)ccc1OC)C(C)C,1.73
12,COCCCNC(=O)[C@@]1(Sc2ccc(C)cc2)CC(=O)N(Cc2ccccc2Cl)[C@@H]1c1ccc(CO)cc1,1.35
13,O=C(O)[C@H](Cc1ccccc1)n1cc(-c2ccccc2)nn1,-0.065
14,CC(C)[Si](C#CCCCC#N)(Oc1ccccc1Br)C(C)C,0.51
15,C=CC1c2cc(O)c(OC)cc2CCN1Cc1cccc(OC(F)(F)F)c1 (stereo not given),3.33
16,O=C1OCCC=C[C@H]2OC34C=CCN(Cn5nnc6ccccc65)C(=O)[C@H]3N(CCO)C(=O)[C@@H]4C12 (stereo not given in full),-0.403
17,CC(C)[Si](C#C[Si](C(C)C)(C(C)C)C(C)C)(O[C@H](C)c1cn(Cc2ccccc2)nn1)C(C)C,0.664
